“And” between values parts separate entries of the source, which are not always exact repeats. Equal entries are not always repeated. The source made the active and inactive calls.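 Rule for the calls, unless noted: active = inhibition at or above 50% relative to wild type and mutant plate controls; inactive = inhibition below 50%.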

Usually inhibition stands for the drop in the measured response relative to a control, in per cent.

A short description of assay [1]: inhibitors of TNFa-induced NFkB p65 translocation, primary screen, imaging, HUVEC, MLSMR starter and 10KST1 sets (AID 438;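 active = inhibition above 20% together with a positive visual image hit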;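 note: compound added about 3h40 before a 20 min TNFalpha stimulation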;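 for inhibition: signal is the nuclear over cytoplasmic p65 intensity ratio per well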). To be noted: HUVEC TNFa-induced p65 nuclear translocation; cell count: measured here: nuclei count (cytotoxicity indicator), at 2.08 µM; inhibition: at 2 µM, stronger effect = higher value, 0% TNFa-plus-vehicle, 100% no-TNFa wells.
Assay [2] can be described thus: reduction of polyQ htt aggregates in cells – imaging, exon1htt(103Q)mCFP cells, high-content imaging, primary screen (AID 483;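 active = visual image review flags a hit and inhibition of aggregation exceeds 20%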;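 note: compound exposure lasted 3 days before fixation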;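 for nuclei count: percent of the per-plate median nuclei count of sample wells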). To be noted: exon1htt(103Q)mCFP cell line, aggregate imaging, at 2 µM; inhibition of aggregation: stronger effect = higher value; nuclei count: measured here: cell count, toxicity.
A short description of assay [3]: endothelial E-selectin expression blockers – imaging, HUVEC, immunofluorescence, MLSMR starter and 10KST1 sets, primary screen (AID 487;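 active = visually confirmed hit in the image check and inhibition above 20%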;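 for inhibition: signal is fraction of cell area covered by stained E-selectin grains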;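 for nuclei count: 100% = median nuclei count of all wells on the same plate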). To be noted: HUVEC TNFalpha-induced E-selectin immunofluorescence imaging, at 2 µM; inhibition: stronger effect = higher value; nuclei count: measured here: cell number, toxicity.
Assay [4] is described as follows: Primary imaging screen for DUSP6 inhibitors that restore phospho-Erk in transfected HeLa cells, chemical complementation (AID 609;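 active = compounds giving at least 50% inhibition in the cell-based MKP-3 phosphatase rescue imaging test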;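 for inhibition: phospho-Erk level distribution per well compared with pooled transfected vehicle control wells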). To be noted: HeLa MKP-3 transfected, phospho-Erk imaging KS statistic, at 10 µM, cells stimulated with TPA for 15 min.
The target in assay [5] is Dual specificity protein phosphatase 6 (Homo sapiens) (UniProt Q16828). Described as above. To be noted: HeLa MKP-3 transfected, phospho-Erk imaging KS statistic; at 10 µM; stronger effect = higher value; cells stimulated with TPA for 15 min.
Assay [6] addresses Voltage-gated potassium channel subunit beta-2 (Rattus norvegicus) (UniProt P62483). The assay is described as follows: inhibitors of rat Kvbeta2 reductase activity – biochemical, NADPH fluorescence, primary screen (AID 622;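 active = fluorescence slope higher than the sample average by over 3 SD, cut at about -0.22 in these data, passing the limit was not always enough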;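 note: slope of raw intensity against log time taken from 70 to 1610 s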). To be noted: recombinant KvBeta, 4-cyanobenzaldehyde reduction, at 10 µM, stronger effect = higher value.
For assay [7] the target is unchanged. The assay is described as follows: enhancers of rat Kvbeta2 NADPH turnover – biochemical, NADPH fluorescence, primary screen (AID 623;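 active = NADPH fluorescence slope more negative than the mean of all samples by about 3 SD, 99.7% confidence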;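 note: fluorescence intensity change per second fitted from 20 to 320 s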). To be noted: Recombinant KvBeta, NADPH fluorescence decrease slope, 10 min; at 10 µM; stronger effect = lower value.
Assay [8] concerns the target Alpha-2C adrenergic receptor (Homo sapiens) (UniProt P18825). The assay is described as follows: compounds altering alpha2C-coupled GIRK flux – cell-based, HEK293 alpha2C/GIRK1/2, thallium flux, primary screen (AID 624;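 active = fluorescence slope after compound addition differing from the mean of all screened samples at 99.7% confidence, in either direction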;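 note: slope of fluorescence ratio to pre-addition baseline per second over 15 to 24 s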). To be noted: thallium flux BTC fluorescence, at 10 µM, actives lie on both sides.
A short description of assay [9]: inhibitors of larval lipid processing in zebrafish, primary screen, whole organism, PED6 fluorescence, gall bladder and intestine (AID 686;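 active = a full or partial loss of lipid-probe fluorescence in the fish gall bladder, intestine or both, judged by eye; inactive = no fluorescence loss, or compound toxic to the fish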;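 note: larvae 5 to 7 days old with five fish per well; signal comes from phospholipase A2 cleavage of quenched PED6 carried via bile; overnight exposure to compound and PED6 before scoring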). To be noted: Zebrafish larvae PED6 lipid processing, fluorescence scoring; screened at 20 µM (by protocol).
Assay [10] is described as follows: loss of swimming-algae plug formation – whole organism, Chlamydomonas reinhardtii, WT vs cilia-less mutant, absorbance, 96-well, primary screen (AID 463189).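 Note: 0% = wild type cc124 cells in DMSO and 100% = ciliumless bld1 mutant cells.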 To be noted: Chlamydomonas reinhardtii gravitaxis, OD600 absorbance, 2 days; at 10 µM; stronger effect = higher value.
The nature of assay [11]: blockers of RIG-like receptor reporter activation – cell-based, Sendai virus stimulus, luciferase, 10K MLSCN set, TLR/RLR signaling modifier project, primary screen (AID 602276;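 active = inhibition at or above 50% at 10 µM; inactive = inhibition below 50%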;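 note: firefly luciferase from ISG56 promoter only with Renilla not read in this screen; 0% = Sendai virus plus DMSO and 100% = medium plus DMSO without virus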). To be noted: HEK293 RL24 IRF3 luciferase reporter, at 10 µM, stronger effect = higher value.
The nature of assay [12]: TLR3 IRF3 reporter activation blockers – cell-based, poly I:C stimulus, luciferase, 10K MLSCN set, primary screen (AID 602277;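 active = inhibition of the reporter signal at or above 50%; inactive = inhibition below 50%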). To be noted: HEK293-TLR3 RL24 IRF3 luciferase reporter, at 10 µM, stronger effect = higher value. For orientation: In a reporter assay the amount or activity of a reporter protein is the signal.
The mark [13] stands for this setting: measured here: cell density z-score.
Where [14] appears, read: measured here: nuclear c-Myc green intensity z-score.
Setting [15] is: measured here: nuclear pErk red intensity z-score, stronger effect = higher value.

Sequence of Dual specificity protein phosphatase 6 (Homo sapiens) (Q16828 whole entry, looked up): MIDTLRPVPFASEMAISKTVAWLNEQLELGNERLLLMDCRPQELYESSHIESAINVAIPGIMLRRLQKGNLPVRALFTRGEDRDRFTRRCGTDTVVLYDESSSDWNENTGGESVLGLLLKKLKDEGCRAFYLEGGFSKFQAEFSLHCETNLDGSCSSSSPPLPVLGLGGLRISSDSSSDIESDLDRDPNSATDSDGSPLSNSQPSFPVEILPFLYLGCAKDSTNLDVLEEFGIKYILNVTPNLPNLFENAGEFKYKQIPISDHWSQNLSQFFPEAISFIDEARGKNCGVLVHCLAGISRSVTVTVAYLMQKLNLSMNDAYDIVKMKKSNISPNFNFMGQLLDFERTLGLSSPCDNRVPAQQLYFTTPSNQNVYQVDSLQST
Sequence of Voltage-gated potassium channel subunit beta-2 (Rattus norvegicus) (P62483 whole entry, looked up): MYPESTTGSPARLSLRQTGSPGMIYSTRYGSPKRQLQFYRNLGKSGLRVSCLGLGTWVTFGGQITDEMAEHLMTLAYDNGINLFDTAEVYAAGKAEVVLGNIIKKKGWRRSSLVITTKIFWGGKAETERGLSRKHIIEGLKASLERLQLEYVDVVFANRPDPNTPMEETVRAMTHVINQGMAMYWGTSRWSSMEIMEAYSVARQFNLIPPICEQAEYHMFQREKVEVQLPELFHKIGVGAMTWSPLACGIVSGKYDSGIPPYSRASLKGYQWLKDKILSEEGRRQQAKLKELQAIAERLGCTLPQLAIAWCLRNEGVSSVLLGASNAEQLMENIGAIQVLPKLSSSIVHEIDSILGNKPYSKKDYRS
Sequence of Alpha-2C adrenergic receptor (Homo sapiens) (P18825 whole entry, looked up): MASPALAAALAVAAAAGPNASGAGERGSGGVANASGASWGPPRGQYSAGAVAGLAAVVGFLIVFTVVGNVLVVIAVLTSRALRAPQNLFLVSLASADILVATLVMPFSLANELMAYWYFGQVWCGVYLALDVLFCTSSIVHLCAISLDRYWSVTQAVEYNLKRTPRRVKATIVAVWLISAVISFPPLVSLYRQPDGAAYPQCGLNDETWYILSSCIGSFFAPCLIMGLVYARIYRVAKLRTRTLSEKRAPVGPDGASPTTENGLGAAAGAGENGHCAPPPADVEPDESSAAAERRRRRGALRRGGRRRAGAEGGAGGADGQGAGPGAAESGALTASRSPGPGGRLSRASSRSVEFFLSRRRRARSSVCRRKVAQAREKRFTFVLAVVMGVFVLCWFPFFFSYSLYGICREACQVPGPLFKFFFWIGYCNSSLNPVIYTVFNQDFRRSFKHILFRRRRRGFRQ

`O=C(O)c1cc(-c2ccccc2)nc2ccccc12`: the cell count in assay [1] was 572. For the same compound, the inhibition in [1] is -5.1% (inactive); in assay [3], -66.9% (inactive); in [5], -0.493% (inactive); in assay [10], -8.89% (inactive); in [11] it was 5.39% (inactive); in assay [12] it was 34.2% (inactive). The inhibition of aggregation in assay [2] is -4.1% (inactive). Besides, the nuclei count turned out to be 92.2% in assay [2] and 121% in [3]. The values for the z-score in assay [4] (setting [13]), in [4] (setting [14]) and in assay [4] (setting [15]) were 0.461, 0.0575 and -0.708, respectively. In assay [6], the fluorescence slope was -0.459 (inactive). The NADPH fluorescence slope in assay [7] is -5.4e-05 (inactive). The slope in assay [8] was 0.00561 (inactive). The compound was classed as inactive in [9].

With `COc1ccc(C2CC(=O)C(C=NCCN3CCOCC3)=C(O)C2)cc1` (stereo not given), the cell count in [1] was 379. The inhibition in [1] was -8.5% (inactive); in assay [3] it was -118% (inactive); in assay [5] it was -5.62% (inactive); in [10] it was 7.09% (inactive); in assay [11], 14.9% (inactive); in assay [12], 20.5% (inactive). In addition, the inhibition of aggregation in [2] is 0.1% (inactive). The nuclei count in [2] stood at 106%; in assay [3], 138%. Moreover, the figures for the z-score in assay [4] (setting [13]), in assay [4] (setting [14]) and in [4] (setting [15]) were 0.329, 0.663 and -0.587, respectively. Besides, in assay [6], the fluorescence slope was -0.354 (inactive). Further, in assay [7], the NADPH fluorescence slope is 9.4e-06 (inactive). In addition, in [8], the slope is 0.00492 (inactive). In assay [9], the compound was classed as inactive.

With `Cc1cc(C)n(-c2nnc(C)n2/N=C/c2ccco2)n1`, the cell count in assay [1] stood at 609. Moreover, the inhibition in [1] was -8.3% (inactive); in assay [3] it was -232% (inactive); in [5], 20.2% (inactive); in [10] it was 17.4% (inactive); in [11], 17.4% (inactive); in assay [12] it was 24% (inactive). In [2], the inhibition of aggregation is -21.9% (inactive). The nuclei count amounted to 106% in [2] and 159% in assay [3]. For the same compound, the results for the z-score in assay [4] (setting [13]), in [4] (setting [14]) and in assay [4] (setting [15]) were 1.68, -0.585 and 0.108, respectively. In addition, the fluorescence slope in [6] was -0.501 (inactive). The NADPH fluorescence slope in [7] was -5.1e-05 (inactive). Further, the slope in assay [8] was 0.00494 (inactive). In addition, the compound was called inactive in assay [9].

Turning to `CC(C[N+](C)(C)C)OC(N)=O` (stereo not given), the cell count in [1] worked out at 492. Also, the inhibition is 17.2% (inactive) in assay [1]; -25.7% (inactive) in assay [3]; 5.42% (inactive) in [5]; 4.16% (inactive) and 23.3% (inactive) in assay [10]; 14.7% (inactive) in assay [11]; 38.3% (inactive) in assay [12]. In addition, the inhibition of aggregation in assay [2] was -16.6% (inactive). Besides, the nuclei count in [2] worked out at 106%; in assay [3] it was 125%. Moreover, the z-score in assay [4] (setting [13]) was -0.295; in assay [4] (setting [14]), 0.566; in assay [4] (setting [15]), -0.0176. Also, the fluorescence slope in assay [6] was -0.491 (inactive). The NADPH fluorescence slope in assay [7] was -6.6e-05 (inactive). Moreover, the slope in assay [8] is 0.00575 (inactive). Besides, the result in assay [9] was inactive.

Turning to `COc1ccccc1-n1c(=O)c2c3c(sc2n2c(SC(C)C)nnc12)CCC3`, in [1], the cell count came out at 643. Also, the inhibition is -11.3% (inactive) in [1]; -68% (inactive) in assay [3]; -11% (inactive) in assay [5]; 34.4% (inactive) in assay [10]; 0.779% (inactive) in assay [11]; 20.4% (inactive) in assay [12]. Also, the inhibition of aggregation in assay [2] is 31.3% (active). Moreover, the nuclei count came out at 93.7% in assay [2] and 145% in assay [3]. Besides, the figures for the z-score in assay [4] (setting [13]), in assay [4] (setting [14]) and in [4] (setting [15]) were 1.45, -1.07 and 1.13, respectively. The fluorescence slope in assay [6] is -0.248 (inactive). Also, the NADPH fluorescence slope in assay [7] was 1.3e-05 (inactive). For the same compound, the slope in [8] is 0.005 (inactive). Further, the compound was classed as inactive in [9].

On to `CN(C)c1nc(OCCOC(=O)Nc2ccc(Cl)cc2Cl)nc(N(C)C)n1`, for which the cell count in [1] came out at 397. Moreover, the inhibition is -14.7% (inactive) in assay [1]; -100% (inactive) in assay [3]; -5.26% (inactive) in assay [5]; -0.1% (inactive) in assay [10]; 11.3% (inactive) in [11]; 0.088% (inactive) in [12]. Besides, the inhibition of aggregation in [2] is -0.2% (inactive). In addition, the nuclei count in assay [2] was 56.4%; in [3] it was 122%. For the same compound, the values for the z-score in assay [4] (setting [13]), in assay [4] (setting [14]) and in assay [4] (setting [15]) were 0.138, 0.513 and -0.605, respectively. The fluorescence slope in [6] is -0.48 (inactive). The NADPH fluorescence slope in assay [7] is -8.2e-05 (inactive). Besides, the slope in assay [8] is 0.00682 (inactive). The compound was classed as inactive in assay [9].

On to `CC(=O)[C@@]1(O)CC[C@H]2[C@@H]3CCC4=CC(=O)CC[C@]4(C)[C@H]3[C@@H](O)C[C@@]21C`, for which the cell count in [1] came out at 623. Moreover, the inhibition was 0.5% (inactive) in assay [1]; -142% (inactive) in assay [3]; -4.44% (inactive) in [5]; -7.94% (inactive) in assay [10]; 8.03% (inactive) in [11]; 38.5% (inactive) in [12]. Besides, the inhibition of aggregation in assay [2] was 16.3% (inactive). In addition, the nuclei count in assay [2] came out at 83%; in assay [3], 140%. For the same compound, the z-score in assay [4] (setting [13]) was -0.503; in assay [4] (setting [14]) it was -0.682; in [4] (setting [15]), 0.228. Also, the fluorescence slope in assay [6] was -0.495 (inactive). Moreover, the NADPH fluorescence slope in [7] was -5.2e-05 (inactive). In [8], the slope was 0.00465 (inactive). Also, the outcome in [9] was inactive.

For `COc1ccc(OC)c(C2=Nn3c(nnc3C3CCCCC3)SC2)c1`, the cell count in [1] was 580. Moreover, the inhibition in [1] was -3.9% (inactive); in assay [3], -38.3% (inactive); in assay [5] it was 2.92% (inactive); in assay [10], 25.7% (inactive); in [11] it was 5.58% (inactive); in assay [12], 19.6% (inactive). In assay [2], the inhibition of aggregation is 18.9% (inactive). Also, the nuclei count in assay [2] turned out to be 77.4%; in assay [3] it was 118%. Besides, the z-score in [4] (setting [13]) is -0.0238; in [4] (setting [14]), 2.3; in assay [4] (setting [15]), -0.394. In assay [6], the fluorescence slope is -0.431 (inactive). Moreover, in assay [7], the NADPH fluorescence slope was -0.000148 (inactive). In addition, the slope in assay [8] was 0.00512 (inactive). In addition, in [9], the compound was called inactive.

For the compound `Cn1c(=O)c2c3c(sc2n2c(SCc4ccccc4)nnc12)CCCC3`, the cell count in assay [1] came to 550. Moreover, the inhibition was -5.3% (inactive) in [1]; -44% (inactive) in [3]; 4.37% (inactive) in [5]; 32.4% (inactive) in [10]; -3.8% (inactive) in [11]; 97.9% (active) in [12]. Further, the inhibition of aggregation in [2] is 1.8% (inactive). Moreover, the nuclei count in assay [2] was determined as 103%; in assay [3], 99.3%. Further, the z-score is -0.0166 in [4] (setting [13]), -0.0898 in assay [4] (setting [14]) and -0.287 in assay [4] (setting [15]). Moreover, the fluorescence slope in assay [6] is -0.371 (inactive). The NADPH fluorescence slope in assay [7] was -1.7e-05 (inactive). Moreover, the slope in assay [8] was 0.00552 (inactive). Besides, the compound was classed as inactive in [9].

As to `CN(C)CCOC(=O)C(c1ccccc1)C1(O)CCCC1` (stereo not given), the cell count in assay [1] is 635. The inhibition in [1] is -7.2% (inactive); in assay [3] it was -51% (inactive); in assay [5], -6.41% (inactive); in assay [10], 13.5% (inactive); in [11] it was 15.3% (inactive); in assay [12], 45.7% (inactive). In addition, the inhibition of aggregation in assay [2] was -8.5% (inactive). Further, the values for the nuclei count in assay [2] and in [3] were 102% and 110%, respectively. In addition, the z-score in assay [4] (setting [13]) amounted to 0.315; in assay [4] (setting [14]), 0.351; in [4] (setting [15]) it was 1.54. Moreover, the fluorescence slope in assay [6] is -0.432 (inactive). Besides, the NADPH fluorescence slope in assay [7] is -7.3e-05 (inactive). Besides, the slope in assay [8] is 0.00471 (inactive). Moreover, the compound was classed as inactive in assay [9].

The values above are taken from PubChem BioAssay.
